Experimental data as given in PubChem BioAssay (EPA / NIEHS).
Activity calls are given as the source filed them. How the source made its calls: active means hit-call score of the fitted dose curve at least 0.9, where 1 is the maximum; inactive means score below 0.9.

target: Transcription factor E2F1 (Homo sapiens) (UniProt Q01094); assay: ATG_E2F_CIS: Attagene CIS-FACTORIAL HepG2 Assay for human E2F Transcription Factor 1 (AID 2282935); settings: HepG2 Attagene cis-reporter, E2F reporter RNA transcripts; actives raise or lower the signal
Experimental: ATG_CIS is a cell-based, multiplexed-readout assay that uses HepG2, a human liver cell line, with measurements taken at 24 hours after chemical dosing in a 24-well plate.ATG_E2F_CIS is one of 52 assay component(s) measured or calculated from the ATG_CIS assay. It is designed to make measurements of mRNA induction, a form of inducible reporter, as detected with fluorescence intensity signals by Reverse transcription polymerase chain reaction (RT-PCR) and Capillary electrophoresis technology.Data from the assay component ATG_E2F_CIS was analyzed into 1 assay endpoint. This assay endpoint, ATG_E2F_CIS, was analyzed with bidirectional fitting relative to DMSO as the negative control and baseline of activity. Using a type of inducible reporter, measures of mRNA for gain or loss-of-signal activity can be used to understand the reporter gene at the transcription factor-level as they relate to the gene E2F1. Furthermore, this assay endpoint can be referred to as a primary readout, because this assay has produced multiple assay endpoints where this one serves a reporter gene function. To generalize the intended target to other relatable targets, this assay endpoint is annotated to the dna binding intended target family, where the subfamily is E2F transcription factor.
Human liver HepG2 cells are transiently transfected with multiple reporter transcription units (MRTUs) in 6-well plates using FuGene 6 reagent (Roche; 3 ml FuGene/1 mg DNA). The MRTU constructs are regulated by a cis-regulating element (promoter). […] A major difference between the CIS and TRANS system is that in CIS activities of endogenous TFs are measured, whereas the TRANS assay evaluates changes in activities of exogenous, chimeric NR-Gal4 proteins. […] At the end of 24 hour incubation, total RNA was isolated using TriZol reagent (Invitrogen). The isolated RNA is then reverse-transcribed using oligo(dT) primer and Mo-MLV reverse transcriptase (Invitrogen) with DNAse I (Ambion) treatment for 30 min. The one-tenth of the produced cDNA was amplified by PCR using Taq DNA polymerase (Invitrogen) and two reporter sequence-specific primers. The PCR products were fluorescently labeled by primer extension with 6-arboxyfluorescein (6-FAM) 5'-labeled reporter sequence-specific primer (2 min at 95 C, 20 s at 68 C and 10 min at 72 C) and these products were digested with 5U of HpaI (New England Biolabs) for 2h at 37 C. The fragments were purified using Qiaquick PCR columns (Qiagen), analyzed on an ABI 3130xL genetic analyzer (Applied Biosystems) with peak positions identified by using a set of X-rhodamine (ROX)-labeled MapMarker1000 molecular weight standards (BioVentures). The raw capillary electrophoresis data was processed using Attagraph software (Attagene).

Sequence of Transcription factor E2F1 (Homo sapiens) (Q01094 whole entry, looked up): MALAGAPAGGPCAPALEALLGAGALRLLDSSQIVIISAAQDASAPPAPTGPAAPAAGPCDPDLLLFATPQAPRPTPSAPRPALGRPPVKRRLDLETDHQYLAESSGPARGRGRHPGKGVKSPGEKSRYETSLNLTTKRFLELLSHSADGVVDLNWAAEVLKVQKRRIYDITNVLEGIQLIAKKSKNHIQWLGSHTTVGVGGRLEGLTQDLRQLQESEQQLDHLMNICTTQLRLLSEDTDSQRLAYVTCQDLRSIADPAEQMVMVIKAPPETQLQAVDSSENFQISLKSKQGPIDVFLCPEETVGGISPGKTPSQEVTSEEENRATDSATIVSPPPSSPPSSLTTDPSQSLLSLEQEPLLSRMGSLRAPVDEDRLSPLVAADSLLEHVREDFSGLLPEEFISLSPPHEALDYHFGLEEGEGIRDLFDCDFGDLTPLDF

Compound	outcome	AC50
O=C1Nc2ccc(Cl)cc2C(c2ccccc2)=NC1O (stereo not given)	inactive	
CNC(=N[N+](=O)[O-])NCC1CCOC1 (stereo not given)	inactive	
C=Cc1cccc(CCl)c1	inactive	
CC(C)(C)C(O)C(Oc1ccc(-c2ccccc2)cc1)n1cncn1 (stereo not given)	inactive	
CC[N+](=O)[O-]	inactive	
CC(C)C(=O)Cl	inactive	
[CH3][Sn]([Cl])([Cl])[Cl]	inactive	
ClCCCCCCCl	inactive	
Oc1cc(Cl)ccc1Cl	inactive	
O=S(=O)(O)O	inactive	
CCC1CCC(=O)O1 (stereo not given)	inactive	
[N-]=[N+]=CC(=O)OC[C@H](N)C(=O)O	inactive	
Cc1ncc(C[n+]2csc(CCO)c2C)c(N)n1	inactive	
CCCCOP(=O)(O)OCCCC	inactive	
C=C(Cl)Cl	inactive	
c1ccc2c(c1)CCCC2	inactive	
CCN(CC)C(=S)S	inactive	
CCc1cccc(C)c1N(C(=O)CCl)[C@@H](C)COC	inactive	
CCOP(O)OCC	inactive	
[CH3][Sn]([CH3])([Cl])[Cl]	inactive	

Compound	outcome	AC50
Nc1ccc([N+](=O)[O-])cc1N	inactive	
C=COCCCl	inactive	
C=C(Cl)CCl	inactive	
Cl/C=C\CCl	inactive	
CCCCOC(=O)CCC(=O)OCCCC	inactive	
C=CCO	inactive	
COc1cc(OC)c(OC)cc1C=O	inactive	
O=c1[nH]c(Cl)c(Cl)cc1Cl	inactive	
C=CCc1ccc(OC(=O)Cc2ccccc2)c(OC)c1	inactive	
CCCCCc1cc(O)cc(O)c1	inactive	
O=C(NC(=O)c1c(F)cccc1F)Nc1ccc(Oc2ccc(C(F)(F)F)cc2Cl)cc1F	inactive	
CCOP(=O)(OCC)Oc1ccc([N+](=O)[O-])cc1	inactive	
CCC(C)(C)O	inactive	
CC1CCCC1.[C-]#[O+].[C-]#[O+].[C-]#[O+].[Mn]	inactive	
C=CC(=O)OCCCCOC(=O)C=C	inactive	
Oc1ccc(C2(c3ccc(O)cc3)c3ccccc3-c3ccccc32)cc1		19.8 µM (active)
O=c1c2ccccc2c(=O)c2c1cc(Cl)c1[nH]c3c([nH]c12)c(Cl)cc1c(=O)c2ccccc2c(=O)c13	inactive	
C[N+](C)(C)CC(=O)[O-]	inactive	
CC(C)CCCCCCCOP(=O)(Oc1ccccc1)Oc1ccccc1	inactive	
Nc1cc(Cl)cc(Cl)c1	inactive	
